BoNT A protease: inhibitors of Botulinum neurotoxin A light chain protease; multiplex microsphere protease substrate cleavage, flow cytometry; hit rate 0.17% among 360,000; inhibition, % at 10 µM
BoNT-F LC inh: BoNT F light chain protease inhibition; hit rate 0.22% among 360,000; Multiplex microsphere protease cleavage assay, flow cytometry; AID 588497; inhibition, % at 10 µM; in the data active means inhibition above about 35%, passing the limit was not always enough; inconclusive means no clear call, values can overlap the other calls
MazF activator: MazEF (E. coli) toxin RNase activation | P0AE70 | FAM/BHQ RNA-DNA oligo cleavage fluorescence, 5 h | activation, % at 20 µM | hit rate 0.32% among 350,000 | AID 504720; in the data active means activation above about 50%
Target sequence (P0AE70 whole entry, looked up): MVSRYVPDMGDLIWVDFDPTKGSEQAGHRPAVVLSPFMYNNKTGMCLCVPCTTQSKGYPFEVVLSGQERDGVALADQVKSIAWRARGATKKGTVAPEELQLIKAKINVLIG
Autofluor counter: compound fluorescence in toxin protease inhibitor counterscreen. compound autofluorescence counterscreen, microsphere flow cytometry; active compounds read high. fluorescence intensity (test concentration not listed). hit rate 3.1% among 360,000; in the data active means fluorescence intensity above about 16000; inconclusive means no clear call, values can overlap the other calls
BH1578 lux ind: quorum light induction in luxS cqsA deficient V. cholerae. V. cholerae BH1578 lux reporter, luminescence, 6 h. activation, % at 18.7 µM. hit rate 0.16% among 350,000. AID 588436; in the data active means activation mostly above about 9.7%, no sharp cut-off; inconclusive means no clear call, values can overlap the other calls; inactive means mostly below about 3.7%
Anthrax LF inh2: inhibitors of Bacillus anthracis lethal factor protease; hit rate 0.12% among 360,000; P15917; inhibition, % at 10 µM; multiplex microsphere protease cleavage assay, LF
A number is an active result; 0 = inactive; ? = inconclusive; - = no result given; + = active, no number. A selection: hits, their analogues and other compounds. The true share with any hit is near 3.9%. Unless noted, no stated cut-off is given here; in the data, active means inhibition above about 30%; inconclusive means no clear call, values can overlap the other calls; inactive means below that.

SMILES	BoNT A protease	BoNT-F LC inh	MazF activator	Autofluor counter	BH1578 lux ind	Anthrax LF inh2
CCOC(=O)C1CCCN(CCC(=O)Nc2c(C(=O)OC)[nH]c3cc(OC)ccc23)C1 (centres undefined)	?	0	0	19014	0	0
O=C(O)CCCN1C(=O)/C(=C/c2ccc(-c3nc4ccccc4s3)o2)SC1=S	30.3	0	0	0	0	39.8
COc1ccc(NC(C)=O)cc1S(=O)(=O)N1CCN(C/C=C/c2ccccc2)CC1	0	0	0	0	0	0
Cc1ccc(C2C3CN(C(C)C)CC=C3C(C#N)=C(N)C2(C#N)C#N)cc1 (centres undefined)	0	0	156	0	0	0
O=c1c2ccccc2nnn1Cc1ccc2ccccc2c1	0	0	0	0	0	0
COc1ccccc1S(=O)(=O)N(C)C[C@@H]1OCc2cn(nn2)CCCC(=O)N([C@@H](C)CO)C[C@H]1C	0	0	0	0	0	0
CCN(CC)CCOC(=O)C1(c2ccccc2)CCCC1	0	0	0	0	0	0
Cc1ccc2c(c1)CCO[C@@]21O[C@H](CCO)C[C@H](O)[C@H]1O	0	0	0	0	0	0
O=C(c1ccc2nc3ccc(Cl)cc3c(=O)n2c1)N1CCOCC1	0	0	0	21084	0	0
O=C(Nc1ccc(S(=O)(=O)Nc2nccs2)cc1)c1ccncc1	0	0	-	0	-	0
CN(C)c1ncc(S(=O)(=O)c2ccccc2)c(-c2ccc(Cl)cc2Cl)n1	?	0	0	22616	0	0
CN1CCN(c2ccc([N+](=O)[O-])cc2C(=O)c2ccc(Br)cc2)CC1	0	0	0	23704	0	0
N#C/C(=C\c1ccc(-c2ccc(F)cc2)o1)C(=O)Nc1nc(-c2cccs2)cs1	0	0	128.2	0	0	0
NC(=O)COc1ccc(/C=N/NS(=O)(=O)c2ccccc2)cc1	0	0	0	0	0	0
Nc1c(C(=O)c2ccc(Br)s2)oc2ccccc12	0	0	64	0	0	0
N/C(=N\OC(=O)C12CC3CC(CC(C3)C1)C2)c1ccccc1	0	0	0	17662	0	0
CCOCCCNC(=O)CS(=O)(=O)Cc1nc(-c2cccc(OC)c2)oc1C	?	0	0	21852	0	0
CCCCOC(=O)c1cc(=O)[nH]c2ccccc12	0	0	0	22271	0	0
O=C(CCC1CCCCC1)Nc1ccccc1O	0	0	0	16345	0	0
Nc1c(C(=O)c2ccccc2)oc2ccc(Br)cc12	0	0	0	20833	0	0
CCOC(=O)/C(=C\C=C1/Sc2cc(OCC)c(OCC)cc2N1CC)C(C)=O	0	49	272	33036	0	0
N#C/C(C(=O)NCc1ccccc1)=C1/SC(Cc2ccc(Cl)cc2)C(=O)N1c1ccccc1 (centres undefined)	0	0	0	0	0	0
Cc1ccc(-c2nc3cc(NC(=O)C(C)C)ccc3o2)cc1C	0	0	0	24088	0	0
Nc1c(C(=O)c2cccs2)oc2ccccc12	0	0	0	0	0	0
COCCNC(=S)NCCc1ccc(Cl)cc1Cl	0	0	0	0	0	0
SMILES	BoNT A protease	BoNT-F LC inh	MazF activator	Autofluor counter	BH1578 lux ind	Anthrax LF inh2
Nc1c(C(=O)c2ccc(Br)cc2)oc2ccccc12	0	0	0	0	0	0
CCC(CO)NCc1ccc2c(c1)n(C)c(=O)n2C (centres undefined)	0	0	0	16488	0	0
COCCCn1cc(CN2CC(N3CCN(CCO)CC3)CS2(=O)=O)nn1 (centres undefined)	0	0	-	0	-	0
CC(C)=CCC/C(C)=C/CNC(=O)C[C@H]1C[C@H](C(=O)N2CCOCC2)[C@@]2(CCC3CCCC3)c3[nH]c4cc(CCC(=O)N(C)C)ccc4c3CCN2C1=O	0	0	0	0	0	0
O=C(CCN1C(=O)/C(=C/C=C/c2ccccc2)SC1=S)Nc1nc2ccccc2s1	56	0	0	0	0	0
Cc1ccc(S(=O)(=O)NCC(=O)N(CC(=O)NCc2ccco2)Cc2cccs2)cc1	0	0	0	20378	0	0
O=C(CN1CCOCC1)Nc1ccc(Cl)cc1	0	?	0	0	0	0
N#C/C(=C\c1ccc(-c2ccccc2)cc1)c1nc(-c2ccco2)cs1	0	0	0	0	0	0
COc1ccc2c(c1)C1=NN(/C(C)=C\C(C)=O)C(c3ccccc3)C1CC2 (centres undefined)	0	0	0	21972	0	0
CCC(=O)Nc1c(C)c(CC)nc2ccccc12	0	0	0	16775	0	0
CCOC(=O)c1cnc(SC2CC(=O)N(c3ccc(C)cc3)C2=O)nc1N (centres undefined)	0	0	0	24081	0	0
